D3 ag – qHTS of D3 Dopamine Receptor Agonist: qHTS; D3R DiscoveRx beta-arrestin cells, luminescence, 90 min; AID 652048, 2013; 410,000 tested, 0.58% active; max activation, %; in the data active means max activation above about 30%
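Cells at 1500/well, incubated overnight, then treated with pinned compounds (dopamine as control) for 90 min at 37 degrees C. DiscoveRx reagent added for 30 - 60 minutes at room temperature; luminescence read.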
DRD3 antagonist – qHTS of D3 Dopamine Receptor Antagonist: qHTS | D3R cells, DiscoveRx beta-arrestin luminescence, antagonist mode; hits give low values | max response, negative = inhibition, % | 360,000 tested, 2.5% active; in the data active means max response below about -50%; inconclusive means no clear call, values can overlap the other calls
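Cells expressing the human receptor were seeded at 1500 cells/well, incubated overnight at 37 degrees C in 5% CO2, then exposed to library compounds with dopamine controls for 90 minutes at 37 degrees C before luminescent detection.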
B2AR arrestin – qHTS assay of beta-arrestin-biased ligands of beta2-adrenergic receptor; beta-arrestin recruitment to beta2AR, cell-based reporter; Beta-2 adrenergic receptor (Homo sapiens), P07550; 330,000 tested, 0.02% active; Potency, µM (top dose mostly 46.1 µM), actives largely listed as activators; active means well fitted activation curve with a large enough effect; inconclusive means small, poorly fitted or top-dose-only effect; further: nearly all actives have a fitted effect of over 65% in size
Target sequence (P07550 whole entry, looked up): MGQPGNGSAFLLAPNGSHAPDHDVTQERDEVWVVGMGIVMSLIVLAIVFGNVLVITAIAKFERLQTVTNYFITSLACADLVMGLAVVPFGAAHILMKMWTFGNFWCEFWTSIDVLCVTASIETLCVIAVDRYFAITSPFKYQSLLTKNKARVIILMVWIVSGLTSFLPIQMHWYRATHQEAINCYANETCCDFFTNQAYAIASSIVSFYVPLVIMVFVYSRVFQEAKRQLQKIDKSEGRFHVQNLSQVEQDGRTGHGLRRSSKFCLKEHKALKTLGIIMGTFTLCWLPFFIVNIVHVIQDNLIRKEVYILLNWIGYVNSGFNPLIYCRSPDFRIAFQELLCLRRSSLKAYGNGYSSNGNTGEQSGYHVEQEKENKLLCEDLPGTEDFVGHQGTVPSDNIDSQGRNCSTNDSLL
TSHR antagonist – Antagonists of the Thyroid Stimulating Hormone Receptor: HTS campaign | TSHR-expressing cells, TSH-stimulated cAMP HTRF, 2 h; hits give low values | activity change, negative = inhibition, % at 11.5 µM | 330,000 tested, 0.2% active | AID 504810, 2011;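 active means activity change below a set negative limit, meaning inhibition stronger than a set level, cut at about -70% in these data; inconclusive means activity change between two set negative limits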
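Freshly harvested TSHR cells receive pin-tooled compound, then EC80 TSH at 4nM final. After 2 hours at 37 deg C, antibody in lysis buffer and cAMP-d2 are added; 30 minutes at ambient temperature precede the HTRF read.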
Hits are given with their value; 0 = inactive; ? = inconclusive; - = no result shown; ! = not confirmed by another sample. The list is not random: actives were taken first. Their share in the collection is about 2.9%.

SMILES | D3 ag | DRD3 antagonist | B2AR arrestin | TSHR antagonist
CC(=O)N(/N=C1\Sc2ccccc2C1=O)c1ccccc1 | 0 | -59 | 0 | 0
Cc1cc(OCCN2CCCCCC2)ccc1[N+](=O)[O-] | 0 | -68 | 0 | 0
Cc1cccc(C)c1OCc1nnc(SCC(=O)NCc2ccccc2)o1 | 38.4 | 0 | 0 | 0
CCOC(=O)C1CCCN(Cc2ccc3c(c2)OCO3)C1 (centres undefined) | 0 | -99.8 | 0 | 0
COc1ccccc1N1CCN(CC(O)COc2ccc(C)cc2C)CC1 (centres undefined) | 0 | -93.8 | 0 | 0
CCOc1cccc2sc(NC(=O)c3ccc(S(=O)(=O)N4CCCCC4)cc3)nc12 | 0 | - | - | -
COC(=O)c1sccc1S(=O)(=O)N1CCN(c2ccc(C(C)=O)cc2)CC1 | 0 | - | - | -
CCOc1ccc(N(C)S(=O)(=O)c2c(C(=O)N3CCC(C)CC3)c(C)n(C)c2C)cc1 | 0 | - | - | -
Cc1ccc(OCCSc2nc3ccccc3n2CCC(=O)O)c(C(C)C)c1 | 0 | -52.4 | - | -
O=C(CSc1ccc(Cl)cc1)c1ccco1 | 0 | -74 | 0 | 0
COc1ccccc1/C=C/C=N/n1c(-c2ccc(Cl)cc2)n[nH]c1=S | 0 | -63 | 0 | 0
Cc1ccccc1OCCNc1cc(N2CCN(CCO)CC2)ccc1[N+](=O)[O-] | 0 | -64.4 | 0 | 0
S=C(Nc1cccc(Cl)c1Cl)NC1CCN(Cc2ccccc2)CC1 | 0 | -90.2 | 0 | 0
CC(C)Oc1ccccc1C1CC(=O)Nc2cc3c(cc21)OCCO3 (centres undefined) | 36.2 | 0 | 0 | 0
CCn1c(-c2ccc(C)cc2)n[nH]c1=S | 0 | ? | 0 | 0
Cc1ccc(S(=O)(=O)Nc2cccc3ncccc23)cc1 | 0 | 0 | 0 | 0
O=C(CN1CCC(n2nnc3cc(F)ccc32)CC1)N1CCCc2ccccc21 | 0 | -54 | 0 | 0
CCN(CC)CCNC(=O)c1ccc(Cl)c(S(=O)(=O)Nc2ccccc2OC)c1 | 0 | 0 | 0 | 0
COCCNC(=O)C1CCCN(C(=O)c2cncc(Br)c2)CC1 (centres undefined) | 0 | -77.2 | - | -
COc1cc(-c2nnc(SCC(=O)NC(C)C)o2)cc(OC)c1OC | 0 | - | - | -
COc1ccc(N(CC(=O)Nc2ccc3c(c2)OCO3)S(=O)(=O)c2ccc(F)cc2)cc1 | 0 | 0 | 0 | 0
COC(=O)c1c(NC(=O)c2cc3ccccc3c(=O)o2)sc2c1CCCC2 | 0 | - | - | -
Cc1ccc(C)c(N2CCN(C(=O)c3ccc(CS(=O)(=O)c4ccccc4C)o3)CC2)c1 | 74.5 | 0 | 0 | 0
COc1ccc(N2CCN(c3nc(NCCc4ccc(OC)c(OC)c4)nc(OC)n3)CC2)cc1 | 38 | 0 | - | -
COc1ccccc1N1CCN(CC(C)N(C(=O)C2CCCCC2)c2ccccn2)CC1 (centres undefined) | 0 | -70.0 | 0 | 0
SMILES | D3 ag | DRD3 antagonist | B2AR arrestin | TSHR antagonist
COc1ccc(CCNC(=O)c2cc(-c3cccs3)on2)cc1OC | 36.2 | 0 | 0 | 0
Cn1c(=O)cc(OCC(=O)NCCCN2CCN(c3ccccc3F)CC2)c2ccccc21 | 0 | ? | 0 | 0
O=C(CN1CCc2ccccc2C1)Nc1ccc(F)cc1 | 0 | 0 | 0 | 0
CC(C)(C)n1nnnc1C(c1ccccc1OC(F)(F)F)N1CCN(C/C=C/c2ccccc2)CC1 (centres undefined) | 0 | 0 | - | -
FC(F)(F)c1nnc(-c2ccccc2)nc1Sc1ccc(Cl)cc1 | 0 | -93 | 0 | 0
CC(C)(C)c1ccccc1OCC(O)CN1CCN(c2ccccn2)CC1 (centres undefined) | 0 | ? | 0 | 0
O=C(Cn1c(=O)n(-c2ccccc2)c(=O)c2c3c(sc21)CCCC3)Nc1cccc(F)c1 | 0 | - | - | -
COc1ccc(NC(=O)NNC(=O)CCc2ccc(O)c(O)c2)cc1OC | 51.1 | 0 | 0 | 0
CN(C)CCOc1ccccc1Cc1ccccc1 (tested in a mixture with another compound) | 0 | - | - | -
Cc1ccc(OCC(=O)Nc2ccc3nc(SCC(=O)N4CCCC4)sc3c2)cc1 | 0 | - | - | -
O=C(CN1CCC(n2nnc3cc(F)ccc32)CC1)Nc1ccc2c(c1)CCC2 | 0 | -76 | 0 | 0
CN(CC(=O)N1CCN(Cc2ccccc2)CC1)S(=O)(=O)c1ccc(Br)cc1 | 0 | ? | 0 | 0
CN(C)c1ccc(O)c2c1C[C@H]1C[C@H]3[C@H](N(C)C)C(=O)C(C(N)=O)=C(O)[C@@]3(O)C(=O)C1=C2O | 73.3! | - | - | -
CC1CCCN(c2ccc(C(=O)NCc3ccc4c(c3)OCO4)cc2[N+](=O)[O-])C1 (centres undefined) | 0 | 0 | 0 | 0
CCc1ccccc1NC(=O)c1cnn2c(C(F)(F)F)cc(-c3ccc(OC)c(OC)c3)nc12 | 0 | - | - | -
Cc1c(C(=O)O)c(O)cc2c1C(=O)c1c(O)c([C@@H]3O[C@H](CO)[C@@H](O)[C@H](O)[C@H]3O)c(O)c(O)c1C2=O | 0 | -83.8 | 0 | 0
CCN(CC)CCOC(=O)c1cc(Cl)c(N)cc1OC | 0 | -58.0 | 0 | 0
CCN1C(=O)[C@@H]2[C@H](C1=O)[C@@H]1C(=O)Nc3ccccc3C(=O)N1[C@@H]2c1ccc(OC)cc1 | 35 | 0 | 0 | 0
Cc1cccc(C)c1-n1nnnc1C(c1ccnc2ccccc12)N1CCN(C/C=C/c2ccccc2)CC1 (centres undefined) | 0 | -116 | - | -
Cc1cccc(N2CCN(C(=O)c3cnn(-c4ccc(F)cc4F)c3C3CCN(C(=O)OC(C)(C)C)CC3)CC2)c1C | 0 | - | - | -
c1ccc(CCNCCCOc2cccc3ccccc23)cc1 | 0 | -67.1 | 0 | 0
Cc1cc(C)c2oc(-c3cccc(NC(=O)c4cc5ccccc5o4)c3)nc2c1 | 0 | - | - | -
CS(=O)(=O)c1nc(-c2ccc(F)cc2)cc(C(F)(F)F)n1 | 0 | -79.3 | 0 | 0
COC(=O)c1c(C)oc2ccc(N(C(=O)c3ccncc3)S(=O)(=O)c3c(C)cc(C)cc3C)cc12 | 0 | - | - | -
COc1ccc(CNC(=O)CN2C(=O)CCCc3ccccc32)cc1 | 0 | - | - | -
SMILES | D3 ag | DRD3 antagonist | B2AR arrestin | TSHR antagonist
COc1ccc(-c2nc(CN3CCN(Cc4cccc(Cl)c4)CC3)c(C)o2)cc1 | 0 | -60 | 0 | 0
Cc1cccc(N2CCN(S(=O)(=O)c3cn(C)c(C)n3)CC2)c1C | 0 | - | - | -
O=C(Cn1cnc2nc3c(cc2c1=O)CCCC3)Nc1ccc(F)cc1Cl | 0 | - | - | -
O=C(CCN1CCN(C(=O)c2ccco2)CC1)Nc1ccc(F)cc1 | 0 | 0 | 0 | 0
COc1cc2c(cc1OC)CN(Cc1ccc(F)cc1)CC2 | 0 | 0 | 0 | 0
Cc1ccc(-c2noc(CNC(=O)c3ccccc3)n2)cc1 | 0 | - | - | -
CCOC(=O)c1c(N)sc2c(NC(C)=O)cccc12 | 0 | -81 | 0 | 0
Cc1ccc(C2C3CN(C(C)C)CC=C3C(C#N)=C(N)C2(C#N)C#N)cc1 (centres undefined) | 0 | -86 | 0 | 0

Compound activity from PubChem BioAssay.
